Vaccinia Venus: qHTS for Stage-Specific Inhibitors of Vaccinia Orthopoxvirus: Venus Reporter Primary qHTS | Vaccinia virus Venus reporter expression, fluorescence | Potency, µM (top dose mostly 36.5 µM), inactives show top-dose activity change, negative = inhibition, usual class: inhibitors | 330,000 compounds, 0.46% hits; calls by dose curve; tested in A549 cells; note: potency is the fitted concentration of half-maximal effect; % is set by controls: 0 for no effect and ±100 for the full control effect; nearly all actives have a fitted effect of over 30% in size
Marburg entry inh: qHTS for inhibitors of binding or entry into cells for Marburg Virus. Marburg virus pseudotyped entry inhibition, cell reporter. Potency, µM (highest dose often 37.8 µM), for the others: at the top dose activity change, negative = inhibition, usual class: inhibitors. 300,000 compounds, 1.8% hits. AID 540276, 2011; calls by dose curve; tested in HEK293 cells; note: potency is the fitted concentration of half-maximal effect; % is set by controls: 0 for no effect and ±100 for the full control effect
HCMV inh: qHTS Assay for inhibitors of the human cytomegalovirus (HCMV); HFF cells, HCMV-luciferase reporter, 72 h; active compounds read low; activity change, negative = inhibition, % at 57.5 µM; 410,000 compounds, 4.5% hits; AID 1259415, 2018; in the data active = activity change below about -60%; inconclusive = no clear call, values can overlap the other calls; inactive = above about -39%; note: % is set by controls: 0 for no effect and ±100 for the full control effect
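After 16 h attachment at 37C, HFF cells received test compound and HCMV-luciferase (1 PFU/cell); reporter luminescence read 72 h later, data normalized against buffer-only and known inhibitor Salinomycin.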
Lassa entry inh: qHTS for Inhibitors of binding or entry into cells for Lassa Virus | Lassa virus pseudotype entry inhibition, cell reporter | Potency, µM (highest dose often 37.9 µM), for inactives: at the top dose activity change, negative = inhibition, most hits filed as inhibitors | 300,000 compounds, 1.2% hits | AID 540256, 2011; calls by dose curve; tested in HEK293 cells; note: potency is the fitted concentration of half-maximal effect; % is set by controls: 0 for no effect and ±100 for the full control effect; nearly all actives have a fitted effect of over 50% in size
Vaccinia mCherry: qHTS for Stage-Specific Inhibitors of Vaccinia Orthopoxvirus: mCherry Reporter Primary qHTS; Vaccinia virus mCherry reporter infection, fluorescence; Potency, µM (highest dose often 36.5 µM), without a hit: at the top dose activity change, negative = inhibition, hits mostly inhibitors; 310,000 compounds, 0.63% hits; calls by dose curve; tested in A549 cells; note: potency is the fitted concentration of half-maximal effect; % is set by controls: 0 for no effect and ±100 for the full control effect; nearly all actives have a fitted effect of over 35% in size
FMDV inh: High Throughput Screening for Foot and Mouth Disease Virus Antivirals; FMDV antiviral cell-based qHTS; 410,000 compounds, 1.2% hits; Potency, µM (top dose mostly 57.9 µM), inactives show top-dose activity change, negative = inhibition, actives largely listed as inhibitors; calls by dose curve; tested in HEK293T cells; note: read-out not given here; potency is the fitted concentration of half-maximal effect; % is set by controls: 0 for no effect and ±100 for the full control effect; nearly all actives have a fitted effect of over 45% in size
HeLa G2M arrest: Cell cycle validation with wells to cells screening paradigm; shares compounds with Marburg entry inh; HeLa cell cycle G2/M arrest, Hoechst DNA content imaging; Potency, µM, actives largely listed as inhibitors; 25 compounds, 60% hits
WI-38 tox: High Content Assay for Compounds that inhibit the Assembly of the Perinucleolar Compartment: WI-38 Cytotoxicity. WI-38 normal lung fibroblasts, ATPLite luminescence ATP viability, 24 h. AID 2729, 2010. 120 tested, under 10 active. shares compounds with Marburg entry inh. Potency, µM (highest dose often 46.1 µM), without a hit: at the highest dose activity change, negative = cytotoxicity, most hits filed as inhibitors
PNC assembly inh: High Content Assay for Compounds that inhibit the Assembly of the Perinucleolar Compartment: Confirmation of PNC Inhibition | shares compounds with Marburg entry inh | PC3M PTB-GFP, PNC prevalence imaging, 16 h | Potency, µM (doses to about 46.1 µM), without a hit: at the highest dose activity, negative = PNC inhibition, most hits filed as inhibitors | 120 compounds, 50% hits
PC3M casp3-7: High Content Assay for Compounds that inhibit the Assembly of the Perinucleolar Compartment: PC3M Caspase 3/7 Activation; PC3M-GFP caspase 3/7 activation, luminescence, 24 h; activity change, positive = activation, % at 46.1 µM; shares compounds with Marburg entry inh; 120 tested, under 10 active
* hit, by the source's call; i = inactive; ? = inconclusive; . = not tested or not shown; ! = a repeat was not active; [ ] = remark or other dose. Compounds with a hit are over-represented: about 6.5% of the library has one in this group of screens. Unless noted, calls come from the whole dose curve; as a rule, active = well fitted curve in the direction sought with a large enough effect; inconclusive = small, poorly fitted or top-dose-only effect, or another doubt; inactive = no such curve, though single readings can be large; an effect the other way counts as inactive or inconclusive.

SMILES	Vaccinia Venus	Marburg entry inh	HCMV inh	Lassa entry inh	Vaccinia mCherry	FMDV inh	WI-38 tox	PNC assembly inh	PC3M casp3-7	others
CCOC(=O)C1=C(C)NC(C)=C(C(=O)OC)[C@H]1c1cccc([N+](=O)[O-])c1	-20%	-20%	.	.	25%	-17%	.	.	.
CC(=O)c1ccc(NS(=O)(=O)c2c(C)cc(C)cc2C)cc1	-22%	?	?	?	-22%	68%	.	.	.
COc1ccc(-n2nc3c(N4CCC(C(=O)NCc5ccccc5C)CC4)nnc(C)c3c2C)cc1	?	?	?	?	-12%	-11%	.	.	.
Cc1ccc2oc3c(c(=O)c2c1)C(c1ccc(F)cc1)N(Cc1ccc2c(c1)OCO2)C3=O (stereo unspecified)	-4%	?	-7	27%[46.1 µM]	-13%	-12%	.	.	.
COc1ccc(-n2c(SC(C)C(=O)Nc3ncc(Cl)cc3Cl)nc3ccccc32)cc1 (stereo unspecified)	-7%	?	-85*	0.25µM*	?	-13%	?	3.2µM*	4
C=C(C)[C@H]1Cc2c(ccc3c2O[C@@H]2COc4cc(OC)c(OC)cc4[C@@H]2C3=O)O1	.	0.58µM*	.	2.3µM*	.	.	.	.	.	HeLa G2M arrest=0.63*
CCC1(O)CC2CN(CCc3c([nH]c4ccccc34)[C@@](C(=O)OC)(c3cc4c(cc3OC)N(C=O)C3[C@]45CCN4CC=C[C@@](CC)([C@@H](OC(C)=O)[C@]3(O)C(=O)OC)[C@H]45)C2)C1 (stereo partly specified)	.	13µM*!	.	.	.	.	.	.	.	HeLa G2M arrest=?
Oc1ccc2ccccc2c1N=Nc1ccc(F)cc1	3%	-2%	33	-22%	-5%	3%	.	.	.
CNC(=S)N/N=C/c1cn(CCOc2ccccc2OC)c2ccccc12	7.1µM*	?	66	-28%	4.5µM*	0%	-2%	?	2
CSc1nc(-c2ccc(C)cc2)nc(C(Cl)Cl)n1	.	?	.	?	.	-4%	-13%	13µM*	?
C/C(N)=C(/C#N)C(=O)COC(=O)c1cc(C)n(-c2ccc(F)cc2)c1C	27%	2µM*	-10	?	?	27%	-4%	13µM*	-9
CNC1=C(N(C(C)=O)c2ccc(Br)cc2)C(=O)c2ccccc2C1=O	5.6µM*	2.3µM*	-100*	5.6µM*	?	8.9µM*	?	?	?
Cc1sc2nc(C3CC3)nc(SCC(=O)N3c4ccccc4CC3C)c2c1C (stereo unspecified)	.	4.1µM*	.	1.8µM*	.	-3%	-1%	7.1µM*	-1
O=C1/C(=C/c2ccc(O)cc2)SC(=S)N1Cc1cccnc1	1%	?	?	8%	i	-1%	.	.	.
O=C(N/N=C\c1ccc([N+](=O)[O-])s1)c1cncc(Br)c1	.	2.6µM*	-100*	2.9µM*	.	?	-26%	22µM*	?
CCOc1ccccc1NC(=O)c1nc(S(=O)(=O)Cc2ccccc2F)ncc1Cl	-8%	.	.	.	21%	.	.	.	.
CCOC(=O)CSc1nc2c(sc3ccc([N+](=O)[O-])cc32)c(=O)n1Cc1ccco1	-15%	10%	-37	3%	i	-28%	5%	-12%	3

From PubChem BioAssay
